Bioassay records from PubChem BioAssay.
Shown are actives, neighbours in structure and some others; about 1.8% of the full set was active somewhere.
HEK293 tox – cytotoxicity in counter-screen for GLP-1R inverse agonists | Potency, µM (titrated, usually from 38.3 µM), actives largely listed as inhibitors | HEK293 cAMP-luciferase reporter cells, luminescence, 24 h | AID 624418 | hit rate 0.13% among 410,000;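 note: loss of luciferase light is scored as toxicity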
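Step one: seed cells (200 cells/uL, DMEM with 10% Nu serum, 1% pen-strep). Step two: 12-hour incubation at 37 deg C. Step three: pin 23 nL compound, incubate 24 hr. Step four: add luciferase reagent, read luminescence 12 min later.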
GLP-1R agonist – activates the human GLP-1 receptor. HEK293 GLP-1R CRE-luciferase, luminescence, 4-6 h; cells express a hypersensitive GLP-1R form. Potency, µM (top dose mostly 45.6 µM), usual class: activators. hit rate 0.007% among 380,000. AID 624172
Target sequence (P43220 whole entry, looked up): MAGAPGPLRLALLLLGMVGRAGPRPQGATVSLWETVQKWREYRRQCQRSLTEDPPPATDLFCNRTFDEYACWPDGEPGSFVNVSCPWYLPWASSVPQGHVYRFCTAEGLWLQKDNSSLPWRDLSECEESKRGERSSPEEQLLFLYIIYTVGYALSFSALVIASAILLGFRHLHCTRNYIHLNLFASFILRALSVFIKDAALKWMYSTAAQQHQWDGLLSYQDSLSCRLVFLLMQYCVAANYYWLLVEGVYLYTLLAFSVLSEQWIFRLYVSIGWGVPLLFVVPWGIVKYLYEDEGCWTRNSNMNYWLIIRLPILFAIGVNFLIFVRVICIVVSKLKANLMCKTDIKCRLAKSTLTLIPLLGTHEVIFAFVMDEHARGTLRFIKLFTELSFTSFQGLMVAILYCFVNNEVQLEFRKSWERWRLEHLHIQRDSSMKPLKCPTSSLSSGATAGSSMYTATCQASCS
TRPML1 blocker – blocks the human TRPML1 channel; Q9GZU1; TRPML1-inducible cells, Ca2+ dye fluorescence, FDSS; stronger effect = lower value; inhibition of EC80 agonist-evoked calcium signal; activity change, negative = inhibition, % (concentration not given with the values); hit rate 0.02% among 390,000; AID 624415; in the data active = activity change below about -50%; inconclusive = between about -30% and that limit;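 note: stimulus is agonist 54-4 at its EC80 concentration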
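TRPML1-DL cells, Tet-induced overnight (~16 h, 37 °C) at 1,500 cells/well, were loaded with Ca8 no-wash dye plus quencher for 45-90 min at room temperature. Compounds were pinned during FDSS kinetic reading; agonist 54-4 at EC80 (4 uM final) then added.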
TRPML1 ag – agonists of human TRPML1 channel; Q9GZU1; TRPML1-expressing cells, Ca2+ dye fluorescence, FDSS; activation, % (no concentration beside the values); hit rate 0.12% among 410,000; AID 624414; in the data active = activation above about 50%; inconclusive = mostly about 30% to 49%
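Tetracycline-induced TRPML1-DL cells are seeded and incubated overnight before loading with a no-wash Ca2+ dye and quencher. Agonist activity is taken from the 110 s fluorescence read following compound pin-transfer on an FDSS, before EC80 54-4 challenge.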
GLP1R inv ag – acts as inverse agonist at human GLP-1 receptor | P43220 | HEK293 GLP-1R CRE-luciferase, luminescence, 24 h; GLP-1R form is constitutively active | Potency, µM (top dose mostly 38.3 µM), usual class: inhibitors | hit rate 1.6% among 410,000 | AID 624417; note: nearly all actives have a fitted effect of over 55% in size
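Readout was luciferase luminescence, measured 12 min after detection reagent at room temperature. Beforehand, GLP-1R reporter HEK293 cells had sat 12 h, then received compounds for 24 hr at 37 deg C.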
Of the large screens only hits and unclear results are named; the others gave an inactive call. Unless noted, calls come from the whole dose curve; as a rule, active = well fitted curve in the direction sought with a large enough effect; inconclusive = small, poorly fitted or top-dose-only effect, or another doubt; inactive = no such curve, though single readings can be large; an effect the other way counts as inactive or inconclusive.

Cc1ccc(S(=O)(=O)NC2c3cccc4cccc(c34)C2Sc2nc(C)cc(C)n2)cc1 (configuration not stated)	GLP1R inv ag 7.1µM
Cc1nc(SC2CC(=O)N(c3cc(Cl)cc(Cl)c3)C2=O)nc2c1CCCC2 (configuration not stated)	HEK293 tox inconclusive, GLP1R inv ag inconclusive
Cc1cc[n+](C2CCCCC2)c2ccccc12	none (no result: HEK293 tox, GLP-1R agonist, TRPML1 blocker, GLP1R inv ag)
O=S(=O)(/C=C/C=C/S(=O)(=O)c1ccccc1)c1ccccc1	HEK293 tox 0.631µM
COCCNC(=S)N/N=C(\C)c1cccc([N+](=O)[O-])c1	HEK293 tox inconclusive, GLP1R inv ag inconclusive
C/C(=N\NC(=S)NCc1ccccc1)c1ccc(Cl)s1	none
COc1ccc(NC(=O)Nc2cc3oc4ccccc4c3cc2OC)cc1	GLP1R inv ag inconclusive
COc1ccccc1N1CCN(Cc2cc(Br)c(O)c3ncccc23)CC1	HEK293 tox 1.12µM, GLP1R inv ag inconclusive
CCOC(=O)c1ccc(NC(=O)C(CC)Sc2nc3ncccc3[nH]2)cc1 (configuration not stated)	none (no result: GLP-1R agonist)
COC(=O)c1sccc1S(=O)(=O)N(CC(=O)NCc1ccccc1)c1ccc(C)cc1	none (no result: GLP-1R agonist)
CCN(CC)c1ccc2nc3ccccc3[n+](CC)c2c1	HEK293 tox 11.2µM, GLP1R inv ag inconclusive
CCC(=O)N/N=C/c1ccc(OS(=O)(=O)c2ccccc2)cc1	none
COc1cc2nc(N3CCCCC3)nc(NC3CC3)c2cc1OC	none (no result: HEK293 tox, GLP-1R agonist, TRPML1 blocker, GLP1R inv ag)
C/C(=N\NC(=S)NCc1ccccc1)c1cccs1	HEK293 tox 3.5µM, GLP1R inv ag inconclusive
O=C(Nc1ccccc1)N1CCc2c([nH]c3ccccc23)C1C(F)(F)F (configuration not stated)	GLP1R inv ag 2.8µM
O=C(N1CCCCC1)N1CCN(C(c2ccccc2)c2ccccc2)CC1	GLP1R inv ag 5.01µM
COc1ccccc1-c1nn(-c2ccccc2)cc1C(=O)N1CCc2ccccc2C1	GLP1R inv ag 10µM
O=C(Nc1cccc(C(=O)N2CCN(c3ccc(Cl)cc3)CC2)c1)c1nsc2ccccc12	GLP1R inv ag inconclusive (no result: GLP-1R agonist)
CCCN1CNc2c(c(=O)[nH]c(=S)n2CCc2ccccc2Cl)C1	none (no result: HEK293 tox, GLP-1R agonist, TRPML1 blocker, GLP1R inv ag)
COc1cccc(-c2ncc3ccccc3c2COC(=O)c2ccc(F)cc2)c1	GLP1R inv ag 11.2µM
CC(C)N(C(=O)c1nn(C)c2c1CSc1ccccc1-2)C1CCCCC1	GLP1R inv ag 10µM
O=C(CNC(=O)C1CCCCC1)OCC(=O)c1ccc([N+](=O)[O-])cc1	none (no result: HEK293 tox, GLP-1R agonist, TRPML1 blocker, GLP1R inv ag)
O=C(Oc1cccccc1=O)c1ccccc1	HEK293 tox inconclusive, GLP1R inv ag 10µM
CCCn1c(COc2ccccc2OC)nc2ccccc21	GLP1R inv ag 10µM
CC(C)c1cc(NC(=O)c2ccccc2)cc(C(C)C)c1O	GLP1R inv ag 11µM
O=C(NC(NC(=O)c1ccccc1)c1cccc([N+](=O)[O-])c1)c1ccccc1	none
CCCCC(CC)Cn1c(Oc2ccccc2)nc2c1c(=O)n(C)c(=O)n2C (configuration not stated)	none
Cc1cccc(NC(=O)CSc2nc3ccc(NC(=O)CCc4ccccc4)cc3s2)c1	none (no result: GLP-1R agonist)
CC(=O)c1c(C)[nH]c(C(=O)Nc2nc(C)cs2)c1C	GLP1R inv ag 2.2µM
Cc1cc(S(=O)(=O)Nc2cccc([N+](=O)[O-])c2)c(C)s1	none (no result: TRPML1 blocker, TRPML1 ag)
CCN(CC(=O)Nc1ccccc1C(F)(F)F)C(=O)c1ccccc1OCc1ccc(F)cc1	GLP1R inv ag 10µM
Cc1cccn2c(=O)cc(CSc3nnc(NC(=O)COc4ccc(F)cc4)s3)nc12	none (no result: GLP-1R agonist)
COc1cc(-c2nnc(SCC(=O)N3c4ccccc4Sc4ccccc43)o2)cc(OC)c1OC	GLP1R inv ag 1.3µM
CCOC(=O)c1cc(-c2ccccc2)n(CCCC(=O)Nc2ccc(CC)cc2)c1C	GLP1R inv ag 10µM (no result: GLP-1R agonist)
COc1ccc(CN(C)C(=O)C(Cc2ccccc2)NC(=O)c2ccccc2)c(OC)c1OC (configuration not stated)	GLP1R inv ag inconclusive
CC(=O)Nc1ccc(N2C(=O)c3cccc4c(O)ccc(c34)C2=O)cc1	TRPML1 ag 72
COc1cccc(-c2nn(-c3ccc(C)cc3)cc2C(=O)N2CCc3cc(OC)c(OC)cc3C2)c1	HEK293 tox inconclusive, GLP1R inv ag inconclusive
